High-throughput results (PubChem)
The sample as a whole holds a higher share of hits than the screen did.
Sm TGR inh: S. mansoni TGR enzyme inhibition; purified TGR, DTNB reduction, TNB absorbance 405 nm; 360,000 tested, 3% active; Potency, µM (titrated, usually from 114 µM), usual class: inhibitors; further: nearly all actives have a fitted effect of over 60% in size
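TGR 20 nM + NADPH 100 uM (dispensed conc.), cpd preinc 15 min RT; start with NADPH (500 uM addition) then DTNB (15 mM addition). Kinetic TNB absorbance, 405 nm filter. Four-parameter Hill fit across titration.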
Cycloheximide cs: counter-screen hit for Shiga toxin inhibitors, cycloheximide | 300,000 tested, 12% active | cell reporter, cycloheximide protein synthesis inhibition counterscreen | max response, %; in the data active means max response mostly above about 13%, no sharp cut-off; inactive means mostly below about 14%; further: read at 38.3 µM for the half of the compounds with a filed dose
Giardia FBPA inh: blocks Giardia fructose-bisphosphate aldolase activity; purified Giardia FBPA; Potency, µM (highest dose often 59.6 µM), actives largely listed as inhibitors; 290,000 tested, 0.71% active; AID 2451; further: nearly all actives have a fitted effect of over 55% in size
Target sequence (A8B2U2 whole entry, looked up): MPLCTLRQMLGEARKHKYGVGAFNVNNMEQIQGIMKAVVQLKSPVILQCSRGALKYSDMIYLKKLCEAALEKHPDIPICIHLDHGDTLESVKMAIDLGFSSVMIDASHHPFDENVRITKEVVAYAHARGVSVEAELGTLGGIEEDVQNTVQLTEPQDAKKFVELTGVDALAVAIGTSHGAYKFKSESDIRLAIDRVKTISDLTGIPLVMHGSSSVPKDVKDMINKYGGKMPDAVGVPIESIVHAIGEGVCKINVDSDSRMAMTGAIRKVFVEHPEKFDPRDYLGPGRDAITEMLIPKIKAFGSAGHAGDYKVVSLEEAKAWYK
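40 nM FBPA preincubated 10 min at RT with compound (up to 57.5 uM final), then substrate plus GAPDH/TPI/NAD/arsenate coupling and diaphorase/resazurin added. Fluorescence read after 20 min at RT, 525/598 nm.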
LmPK inhibitor: LmPK (Leishmania mexicana) enzyme inhibition. Q27686. 290,000 tested, 0.37% active. AID 1721. purified LmPK, Kinase-Glo ATP luminescence, 1 h. Potency, µM (doses to about 57.5 µM), most hits filed as inhibitors
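ATP generated from ADP (0.1 mM) and PEP (0.5 mM) by 0.1 nM LmPK over 1 h at room temperature (pH 7.2 imidazole buffer) was detected by coupled luciferase luminescence. Values were normalized to uninhibited and no-enzyme wells.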
Tb PYK inh: inhibitors of Trypanosoma brucei pyruvate kinase; Potency, µM (top dose mostly 76.8 µM), most hits filed as inhibitors; 410,000 tested, 0.12% active; Q57TT1; TbPYK enzyme, Kinase-Glo Plus ATP luminescence, 45 min; further: nearly all actives have a fitted effect of over 50% in size
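Screened from lowest to highest concentration, compounds were pinned into TbPYK/substrate mixtures, and ADP (130 uM final) was added. Plates sat at room temperature for 45 min prior to Kinase-Glo Plus detection by luminescence.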
Shiga inhibitor: blocks Shiga toxin action in Vero cells. Vero cells, Shiga toxin protein synthesis inhibition reporter. inhibition, % at 38.7 µM. 290,000 tested, 9.2% active; in the data active means inhibition mostly above about 28%, no sharp cut-off; inactive means mostly below about 43%
Hits are given with their value; i = inactive; ? = inconclusive; nt = no result shown. Unless noted, the call rests on the fitted dose curve; in most records, active means well fitted curve in the direction sought with a large enough effect; inconclusive means small, poorly fitted or top-dose-only effect, or another doubt; inactive means no such curve, though single readings can be large; an effect the other way counts as inactive or inconclusive.

SMILES | Sm TGR inh | Cycloheximide cs | Giardia FBPA inh | LmPK inhibitor | Tb PYK inh | Shiga inhibitor
CCCCCCCC/C=C/CCCCCCCC(=O)NCCOP(=O)(O)O | nt | i | ? | nt | nt | i
O=C(CSc1nnc(-c2ccco2)n1Cc1ccccc1)c1ccccc1 | 44.7µM | 38.3 | i | i | i | 72.0
Cc1c(CNC(C)CCc2ccccc2)c(C(=O)O)c(C)n1Cc1ccc(F)cc1 (centres undefined) | i | nt | nt | nt | i | nt
O=[N+]([O-])c1ccccc1/C=N/Nc1nccnc1Cl | i | 50 | i | ? | i | 124
CCN(CC)S(=O)(=O)c1cc(C(=O)NC2=NCCS2)ccc1Cl | i | i | i | i | i | i
FCCCOc1ccc(-c2nccc(-c3ccccn3)n2)cc1 | i | 20 | i | i | i | 35
COc1ccc(/C=C/C2=CCN(C)CC2)cc1 | 32µM | 46 | i | i | i | 63
O=C(COC(=O)c1cc[n+]([O-])cc1)Nc1ccc([N+](=O)[O-])cc1 | i | i | i | i | i | i
Cc1ccc(CNC(=O)/C=C/c2cccs2)cc1 | i | 27 | i | i | i | 78
CCCC(=O)N/N=C1\CS(=O)(=O)N(C)c2ccsc21 | i | i | i | i | i | i
O=C(COC(=O)c1cccs1)NC1CCCC1 | i | 19.5 | i | i | i | i
CCCCC | nt | nt | nt | nt | i | nt
CCOC(=O)[C@H]1[C@H]2COc3cc(OC)ccc3[C@@H]2N2C(=O)N(c3ccc(Cl)cc3)C(=O)[C@@]12C | i | i | i | i | i | i
COc1cc(CN2CCN(Cc3ccc4cc(F)ccc4n3)CC2CCO)cc(OC)c1 (centres undefined) | 39.8µM | i | ? | i | i | i
CCCCn1c(=O)[nH]c(=O)c2c1nc(Cn1ncc(Cl)c(Cl)c1=O)n2CCC | 18µM | i | i | i | i | i
CCCC(=O)Nc1ccc(-c2nc3cc(C)c(C)cc3o2)c(O)c1 | i | 32 | i | i | i | i
CCCNC(=O)C1(S(=O)(=O)c2ccccc2)CC=CC1 | i | i | ? | i | i | i
COc1ccc(C(=O)Nc2cc(OC)cc(OC)c2)cc1 | i | 40 | i | 14µM | i | 65
Cc1ccnc(NC(=O)c2ccccc2NC(=O)c2ccc(Cl)cc2Cl)c1 | i | i | i | i | i | i
COc1cc(C=O)ccc1OC(=O)c1ccc(C(C)C)cc1 | i | 35 | i | i | i | i
CCCCN(CC(=O)NCCOC)C(=O)Cn1nnc2ccccc21 | i | i | i | i | i | i
COc1ccc(N2CCN(c3nccs3)CC2)cc1 | i | 37.1 | i | i | i | 71.7
O=C(NC(=S)N1CCN(c2ccc(F)cc2)CC1)c1ccccc1 | nt | nt | nt | nt | i | nt
Cn1ccs/c1=N\C(=O)Nc1cccc(C(F)(F)F)c1 | i | 28.2 | i | i | i | 69.4
O=C(Nc1ccc(NC(=O)c2ccco2)nc1)c1ccccn1 | i | 27.5 | i | ? | i | i
SMILES | Sm TGR inh | Cycloheximide cs | Giardia FBPA inh | LmPK inhibitor | Tb PYK inh | Shiga inhibitor
O=C(COc1cccnc1[N+](=O)[O-])Nc1ccc2c(c1)CCC2 | i | 20.0 | i | i | i | i
COc1cc(NC(=O)C2CCN(S(=O)(=O)c3c(C)noc3/C=C/c3ccccc3F)CC2)cc(OC)c1OC | i | nt | nt | nt | i | nt
O=C(COc1ccc(Br)cc1CO)Nc1ccccc1F | i | 29 | i | i | i | 77
CCOc1ccc(NCCC(O)c2ccc(F)cc2)cc1 (centres undefined) | i | 23 | i | i | i | i
O=C(Nc1ccc(F)cc1)c1ccc(C(=O)N2CCCC(O)C2)cc1 (centres undefined) | 4µM | nt | nt | nt | i | nt
O=C(NC(=S)Nc1ccc(CN2CCOCC2)cc1)c1ccco1 | 32µM | 31 | i | i | i | 34
Cc1ccc(N2CCN(S(=O)(=O)c3ccc(Cl)s3)CC2C)cc1 (centres undefined) | i | 14.9 | nt | i | i | 22.0
Cc1cccc(Nc2cc(C)c3c(O)cccc3n2)c1C | i | 32 | i | i | i | 92
CCCC(=O)Oc1c(Sc2ccc(Cl)cc2)c(C)nn1-c1ccccc1 | i | nt | nt | nt | i | nt
O=[N+]([O-])c1cccc(/C=N\N2CCN(Cc3ccccc3Cl)CC2)c1 | i | 16 | i | i | i | i
COc1ccc(-c2nnn(CC(=O)N3CCOCC3)n2)cc1 | i | i | i | i | i | i
COCCN=C1NN=C(c2ccc(C)c([N+](=O)[O-])c2)CS1 | i | 47 | i | i | ? | 63
O=Cc1cc(OCc2ccccc2)ccc1[B-](F)(F)F | nt | nt | nt | nt | i | nt
CS(=O)(=O)NN1C(=O)c2ccccc2NC1c1cc2ccccc2nc1Cl (centres undefined) | i | 16 | i | i | i | i
CC(C)(CNC(=O)c1cccs1)CNC(=O)c1cccs1 | i | i | i | i | i | i
Cc1ccc(C)c(NC(=O)c2ccc(CN3CC(=O)N4CCCCC4C3=O)cc2)c1 (centres undefined) | i | nt | nt | nt | i | nt
CCC(C)NC(=O)CSc1nc2cc3c(cc2c(=O)n1CCCCCC(=O)NCc1ccc(OC)cc1)OCO3 (centres undefined) | i | nt | nt | nt | i | nt
COc1ccc(C2OC3C(CO)OC(n4cnc5c(=O)[nH]c(N)nc54)C3O2)cc1 (centres undefined) | nt | nt | i | nt | nt | nt
OC[C@@H]1CN(Cc2cccc(C(F)(F)F)c2)C[C@H](n2cnc3c(NC4CC4)ncnc32)O1 | nt | nt | nt | nt | i | nt
CCCC(c1nnnn1C(C)(C)C)N1CCN(C(=O)c2ccco2)CC1 (centres undefined) | nt | i | i | i | i | i
COc1ccccc1-c1ccc(SCc2ccccc2F)nn1 | i | 29 | i | i | i | 66
Cc1c(-c2ccc(Br)cc2)nc2ccccn12 | i | 29 | i | ? | i | 49
CCOc1ccc(-c2cc(C(=O)NCc3ccc(OCC)c(OC)c3)[nH]n2)cc1 | i | nt | nt | nt | i | nt
O=C1c2oc3ccccc3c(=O)c2C(c2cccnc2)N1CCCN1CCOCC1 (centres undefined) | 45µM | i | i | i | i | i
CC(=O)N1N=C(c2cccc(Cl)c2)OC1c1cccc([N+](=O)[O-])c1 (centres undefined) | i | i | i | i | i | i
SMILES | Sm TGR inh | Cycloheximide cs | Giardia FBPA inh | LmPK inhibitor | Tb PYK inh | Shiga inhibitor
CC1CCc2c(sc3nc(CSc4n[nH]c(N)n4)[nH]c(=O)c23)C1 (centres undefined) | i | i | i | i | i | 37
Oc1ccc(/C=N/Nc2ccc(Cl)nn2)c(O)c1O | 14.1µM | i | ? | i | i | i
CCOC(=O)c1c(C)oc2nc(C)nc(NCC3CCN(Cc4ccc(Cl)cc4)CC3)c12 | i | nt | nt | nt | i | nt
O=C(O)c1cc(F)c(S(=O)(=O)N2CCN(S(=O)(=O)c3ccc4c(c3)OCCO4)CC2)cc1F | nt | i | nt | nt | nt | i
CCOc1ccccc1CNC(=O)CCn1c(=O)c2cccn2c2ccc(F)cc21 | i | nt | nt | nt | i | nt
CCn1cc(C(C)NC(=O)Nc2ccccc2C(=O)OC)c(C)n1 (centres undefined) | i | i | i | i | i | i
Cc1ccc(-c2nn(-c3ccc(F)cc3F)c3c2cnc2c(F)cccc23)cc1 | i | nt | nt | nt | i | nt
CCOC(=O)CN1CCC(c2cc(-c3ccc(Cl)cc3)n[nH]2)CC1 | i | i | i | i | i | i
